Experimental data from PubChem BioAssay (NCATS).
Inconclusive results are not listed. Activity calls are given as the source filed them. The call rests on the fitted dose curve; in most records, active means well fitted curve in the direction sought with a large enough effect; inconclusive means small, poorly fitted or top-dose-only effect, or another doubt; inactive means no such curve, though single readings can be large; an effect the other way counts as inactive or inconclusive.

Legend:
[1] = MultiTox-Fluor Cytotoxicity Assay - LYMP1-001 - Dead Cells (AID 946);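 further: cells exposed to compound for 16 h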
Summary of the method: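 Seed 2500 LYMP1-001 cells/well, incubate 5 hr at 37 C; add compound, 16 hr at 37 C; add MultiTox-Fluor reagent, 60 min RT; read dead-cell fluorescence Ex/Em=485/520. Normalize to DMSO and 15 uM tetraoctylammonium bromide.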

[2] = MultiTox-Fluor Cytotoxicity Assay - LYMP1-001 - Live Cells (AID 947)
[3] = Cell Viability - LYMP1-002 - Assay at 16 hr (AID 948)
Summary of the method: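 In this qHTS, lymphoblastoid LYMP1-002 cells (human) receive compounds for 16 hr at 37 C. Viability is taken from CellTiter-Glo ATP luminescence, and AC50 derives from standard Hill fits.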

[4] = MultiTox-Fluor Cytotoxicity Assay - LYMP1-002 - Dead Cells (AID 960);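 further: cells exposed to compound for 16 h at 37 °C; nearly all actives have a fitted effect of over 60% in size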
Summary of the method: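 Human lymphoblastoid LYMP1-002 cells, 2500/well, treated 16 h at 37 C; dead-cell protease cleavage of bis-AAF-R110 read by fluorescence (485/520); normalized to DMSO and 15 uM tetraoctylammonium bromide; AC50 from Hill fit.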

[5] = MultiTox-Fluor Cytotoxicity Assay - LYMP1-003 - Dead Cells (AID 961);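 further: cells exposed to compound for 16 h at 37 °C; nearly all actives have a fitted effect of over 70% in size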
Summary of the method: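 LYMP1-003 lymphoblastoid, 2500 cells/well, 5 hr settle then 16 hr cpd at 37 C; MultiTox-Fluor reagent 60 min RT; Ex/Em 485/520 dead-cell signal; norm. DMSO = 0%, 15 uM tetraoctylammonium bromide = 100%; Hill AC50.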

[6] = MultiTox-Fluor Cytotoxicity Assay - LYMP1-003 - Live Cells (AID 962);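 further: cells exposed to compound for 16 hours at 37 °C; cytotoxic hits lower the live-cell protease signal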
Summary of the method: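 LYMP1-003 lymphoblastoid cells, 2500/well in complete medium, treated 16 h at 37 C; live-cell protease cleavage of GF-AFC read by fluorescence (Ex/Em 405/510) after 60 min reagent; AC50 from Hill fits of concentration-response.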

[7] = Cell Viability - LYMP1-003 - Assay at 24 hr (AID 963)
Summary of the method: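 Human lymphoblastoid LYMP1-003 cells, 2500/well, treated 24 h at 37 C in complete medium. Viability read as intracellular ATP by CellTiter-Glo luminescence after 30 min at room temperature; AC50 from Hill-equation fits of qHTS concentration-response.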

[8] = Cell Viability - LYMP1-003 - Assay at 40 hr (AID 964); further: series mostly up to about 92 µM; nearly all actives have a fitted effect of over 60% in size
Summary of the method: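 LYMP1-003 human lymphoblastoid cells, 2500/well, preincubated 5 h at 37 C, then treated with compound for 40 h at 37 C. Intracellular ATP read by CellTiter-Glo luminescence after 30 min at room temperature; AC50 from Hill-equation fits.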

[9] = Cell Viability - LYMP2-003 (AID 965);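 further: cells exposed to compounds for 24 h before reading; nearly all actives have a fitted effect of over 50% in size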
Summary of the method: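 qHTS, human lymphoblastoid line, 2500 cells/well, complete medium. 24 h drug, 37 C. ATP-based luminescent readout; Hill-fit AC50.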

[10] = Cell Viability - LYMP2-004 (AID 966); further: nearly all actives have a fitted effect of over 65% in size
Summary of the method: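 Lymphoblastoid LYMP2-004 cells, 2500 per well, were preincubated for 5 hr and then treated with compound for 24 h at 37 C in complete medium. Viability was read as cellular ATP by CellTiter-Glo luminescence, and AC50 values were taken from Hill fits to concentration-response data.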

[11] = Cell Viability - LYMP2-005 (AID 967); further: series mostly up to about 92 µM
Summary of the method: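 Luciferase-based ATP quantitation served as the viability measure in human lymphoblastoid LYMP2-005 cells exposed to test compounds for 24 h at 37 C in complete culture medium. Potency (AC50) was obtained by fitting concentration-response curves with the Hill equation.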

[12] = Cell Viability - LYMP2-009 (AID 968); further: series mostly up to about 92 µM; nearly all actives have a fitted effect of over 55% in size
[13] = Cell Viability - LYMP2-011 (AID 969); further: nearly all actives have a fitted effect of over 60% in size
Summary of the method: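 2500 cells/well in complete medium, compound-treated 24 h at 37 C. Viability read as intracellular ATP by CellTiter-Glo luminescence after 30 min at room temperature. AC50 from Hill fits of qHTS concentration-response data.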

[14] = Cell Viability - LYMP2-013 (AID 970); further: series mostly up to about 92 µM; nearly all actives have a fitted effect of over 55% in size
Summary of the method: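 Human lymphoblastoid LYMP2-013 cells, 2500/well, treated 24 h at 37 C in complete medium; viability as intracellular ATP by CellTiter-Glo luminescence after 30 min. AC50 from Hill fits of qHTS concentration-response.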

[15] = Cell Viability - LYMP2-015 (AID 971); further: nearly all actives have a fitted effect of over 55% in size
Summary of the method: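 LYMP2-015 human lymphoblastoid cells (2500/well) in complete medium, compound-treated 24 h at 37 C; viability read as cellular ATP by CellTiter-Glo luminescence after 30 min at room temperature. AC50 from Hill-equation fits of qHTS concentration-response data.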

[16] = Cell Viability - LYMP2-019 (AID 973); further: nearly all actives have a fitted effect of over 55% in size
Summary of the method: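 Human lymphoblastoid LYMP2-019 cells (2500/well) preincubated 5 h at 37 C, then treated 24 h at 37 C in complete medium. Viability by CellTiter-Glo ATP luminescence after 30 min at room temperature; AC50 from Hill fits.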

[17] = Cell Viability - LYMP2-021 (AID 974)
Summary of the method: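 Human lymphoblastoid LYMP2-021 cells, 2500/well in complete medium, treated 24 hours at 37 C. Intracellular ATP by CellTiter-Glo luminescence (30 min, RT); AC50 from Hill fits of concentration-response.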

[18] = Cell Viability - LYMP2-023 (AID 975)
Summary of the method: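 LYMP2-023 human lymphoblastoid cells, 2500/well, preincubated 5 hr at 37 C, then compound-treated 24 hr at 37 C in complete medium. CellTiter-Glo luminescence (ATP) after 30 min at room temperature; AC50 from Hill-equation fits; tetraoctylammonium bromide positive control.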

[19] = Cell Viability - LYMP2-017 (AID 972)
Summary of the method: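 LYMP2-017 human lymphoblastoid cells (2500/well) settled 5 hr at 37 C, then exposed to compound 24 hr at 37 C in complete medium. Viability taken as intracellular ATP by CellTiter-Glo luminescence after 30 min at RT; AC50 from Hill fits.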

[20] = MultiTox-Fluor Cytotoxicity Assay - LYMP1-002 - Live Cells (AID 955);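 further: cells exposed to compound for 16 hours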
Summary of the method: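 Human lymphoblastoid LYMP1-002 cells, 2500/well, treated 16 h at 37 C in complete medium. Live-cell protease activity via GF-AFC fluorescence (Ex/Em 405/510) after 60 min reagent incubation; AC50 from Hill fits.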

Measured: Potency

CCOc1ccccc1N
not listed: [19] | [20]
inactive: all other assays above

O=C1OC(=O)c2c(Cl)c(Cl)c(Cl)c(Cl)c21
not listed: [4] | [13] | [20]
inactive: all other assays above

FB(F)F
not listed: [3] | [7]
inactive: all other assays above

O=[N+]([O-])c1ccc(Cl)cc1Cl
not listed: [9] | [20]
inactive: all other assays above

C[C@@H]1O[C@@H](O[C@@H]2[C@@H](O)[C@H](OCCc3ccc(O)c(O)c3)O[C@H](CO[C@@H]3O[C@H](CO)[C@@H](O)[C@H](O)[C@H]3O)[C@H]2OC(=O)/C=C/c2ccc(O)c(O)c2)[C@H](O)[C@H](O)[C@H]1O
not listed: [19] | [20]
inactive: all other assays above

Cc1cccc2ccccc12
not listed: [3] | [11]
inactive: all other assays above

Cc1ccc(S(=O)(=O)NC2CCCCC2)cc1
not listed: [17] | [20]
inactive: all other assays above

COC(=O)CS
not listed: [3] | [17]
inactive: all other assays above

COC(=O)c1ccccc1
not listed: [4] | [10] | [19] | [20]
inactive: all other assays above

CCCCC(CC)CO (stereo unspecified)
not listed: [3]
inactive: all other assays above

OC/C(Br)=C(\Br)CO
not listed: [3]
inactive: all other assays above

CC(C)CCOC(=O)/C=C/c1ccccc1
not listed: [17] | [20]
inactive: all other assays above

CNc1ccc([N+](=O)[O-])cc1
not listed: [4] | [17] | [20]
inactive: all other assays above

Cc1cc(C)c(N)cc1C
not listed: [3]
inactive: all other assays above
